High-throughput results from PubChem.
Hits are enriched below; roughly 11% of the tested compounds scored in any of these assays.
ALDH1A1 block: blocks purified human ALDH1A1 activity. P00352. Purified ALDH1A1, NADH fluorescence, propionaldehyde substrate. Potency, µM (doses to about 75.3 µM), for inactives: at the top dose activity, negative = inhibition, actives largely listed as inhibitors. actives 7.3% (n = 220,000). AID 1030; active = well fitted inhibition curve with a large enough effect, not every such curve was filed as active; inconclusive = small, poorly fitted or top-dose-only effect, or another doubt; inactive = no such curve, though single readings can be large or run the other way;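 note: potency is the fitted concentration of half-maximal effect; plate controls were no enzyme wells and a reference inhibitor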
ALOX12 inhib: inhibitors of human 12-lipoxygenase (ALOX12); Potency, µM (top dose mostly 57.1 µM), for the others: top-dose activity change, negative = inhibition, usual class: inhibitors; actives 0.12% (n = 150,000); purified 12-hLO, xylenol orange hydroperoxide absorbance; note: potency is the fitted concentration of half-maximal effect; nearly all actives have a fitted effect of over 55% in size
Target sequence (P18054 whole entry, looked up): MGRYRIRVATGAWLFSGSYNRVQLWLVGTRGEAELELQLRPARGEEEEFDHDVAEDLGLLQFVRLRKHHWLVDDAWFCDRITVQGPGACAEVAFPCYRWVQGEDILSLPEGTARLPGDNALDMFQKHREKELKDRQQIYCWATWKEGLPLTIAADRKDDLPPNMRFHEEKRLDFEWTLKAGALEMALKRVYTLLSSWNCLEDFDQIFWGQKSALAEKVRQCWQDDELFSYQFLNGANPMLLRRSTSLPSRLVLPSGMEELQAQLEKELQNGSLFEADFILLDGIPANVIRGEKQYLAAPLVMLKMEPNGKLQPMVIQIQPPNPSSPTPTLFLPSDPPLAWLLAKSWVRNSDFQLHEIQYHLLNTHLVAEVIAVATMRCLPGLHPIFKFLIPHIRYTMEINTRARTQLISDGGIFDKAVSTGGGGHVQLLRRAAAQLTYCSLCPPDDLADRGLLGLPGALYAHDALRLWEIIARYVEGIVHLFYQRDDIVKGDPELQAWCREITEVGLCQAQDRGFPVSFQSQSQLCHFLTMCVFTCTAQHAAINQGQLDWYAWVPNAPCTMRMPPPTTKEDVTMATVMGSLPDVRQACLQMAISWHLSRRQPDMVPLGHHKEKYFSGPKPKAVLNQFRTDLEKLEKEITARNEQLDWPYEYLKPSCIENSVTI
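Hydroperoxide output read as Fe(III)-xylenol orange absorbance, 573-to-405 nm ratio, after 30 min reaction with 40 uM arachidonic acid. Enzyme: 150 nM purified human 12hLO, 15 min compound preincubation; 25 mM Hepes pH 7.0, room temperature.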
IMPase cell inh: membrane-permeable compound that blocks inositol monophosphatase. P97697. CHO-M1 cells, IP1 accumulation, HTRF TR-FRET ratio. inhibition (IP1 accumulation), % at 46.1 µM. 120,000 tested, under 10 active; active = well fitted curve in the direction sought with a large enough effect in the signal ratio, not every such curve was filed as active; inconclusive = small, poorly fitted or top-dose-only effect, or a change in a side signal; inactive = no such curve, though single readings can be large or run the other way; the % refers to the signal ratio;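 note: cells stimulated with carbachol in lithium chloride buffer; plate controls were DMSO basal wells for no effect and reference inhibitor wells for full effect; higher means more IMPase inhibition seen as more IP1 and lower FRET ratio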
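Seeded CHO-M1 cells were dosed with compound at up to 46 uM, stimulated with carbachol for 30 min, then lysed in IP-One detection reagents. Higher IP1 lowers the TR-FRET signal.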
IMPase Li inh: membrane-permeable IMPase blocker, potentiated with lithium. CHO-M1 cells, IP1 TR-FRET (IP-One), carbachol + lithium. Potency, µM (highest dose often 59.4 µM), for the others: top-dose activity, negative = IMPase inhibition, usual class: inhibitors. actives 0.35% (n = 210,000). AID 1457;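 note: IP1 builds up when IMPase is blocked and the TR-FRET signal falls; potency is the fitted concentration of half-maximal effect; plate controls were basal vehicle for no effect and high inhibitor control for full effect; nearly all actives have a fitted effect of over 50% in size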
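Concentration–response in CHO-M1 cells, lithium-potentiated; 30 min at 37C. IP1 detected by competitive TR-FRET after 10 min lysis at RT. Hill-fitted AC50.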
HPGD block: blocks human HPGD enzyme activity. Potency, µM, for the others: at the highest dose activity change, negative = inhibition, actives largely listed as inhibitors. purified HPGD, NADH fluorescence kinetic, PGE2 substrate. actives 4.3% (n = 150,000). AID 894. P15428; active = well fitted inhibition curve with a large enough effect, not every such curve was filed as active; inconclusive = small, poorly fitted or top-dose-only effect, or another doubt; inactive = no such curve, though single readings can be large or run the other way; note: potency is the fitted concentration of half-maximal effect
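NADH formation kinetics: reaction with 30 uM PGE2 and 1 mM NAD+ (final), 20 nM enzyme, Tris-HCl pH 8 with Tween 20, after 15 min compound preincubation at room temperature. Fluorescence change, last versus first of five reads.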
PNC assembly inh: perinucleolar compartment assembly inhibition | PC3M PTB-GFP, PNC prevalence imaging, 16 h; hits give low values | activity change (PNC), negative = inhibition, % at 10 µM | actives 3.1% (n = 140,000) | AID 2417;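 active = readout at or below -70, meaning at least 70% loss of cells showing the perinucleolar compartment, a nuclear body marking cancer cells; inconclusive = readout between -30 and a set limit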;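 note: plate controls were DMSO wells for no effect and camptothecin positive control wells for full effect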
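Read-out is percentage of cells bearing a perinucleolar compartment, from automated 20x imaging of fixed, Hoechst-stained PC3M PTB-GFP cells. Cells were seeded 4 h, then exposed 16 h to compound (23 nl of library stock) in duplicate plates.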
Active calls of the source: *; ? = inconclusive; nt = not tested or not shown; [ ] = another dose, or the depositor's remark. Unless noted, calls come from the whole dose curve; as a rule, active = well fitted curve in the direction sought with a large enough effect; inconclusive = small, poorly fitted or top-dose-only effect, or another doubt; inactive = no such curve, though single readings can be large; an effect the other way counts as inactive or inconclusive. Unless noted, % is set by controls: 0 for no effect and ±100 for the full control effect.

SMILES	ALDH1A1 block	ALOX12 inhib	IMPase cell inh	IMPase Li inh	HPGD block	PNC assembly inh
CCN1CCN(c2nc3ccccc3nc2C(C#N)C(=O)OC2CCCCC2)CC1 (stereo unspecified)	?	-11%	-1	-3%[38.3 µM]	-8%	45
COc1cc2nc(C3CCC3)nc(N3CCN(c4ccccn4)CC3)c2cc1OC	8.9µM*	-2%	nt	23%	-11%	4
COC(=O)CNC(=O)c1c(-c2ccccc2Cl)noc1C	4%	5%	11	4%[38.3 µM]	3%	6
CC(C)(c1ccccc1)c1ccc(OCCCN2CCNCC2)cc1	16µM*	nt	nt	2%	nt	nt
C=C(C)CN=C1SC(C(=O)Nc2sc3c(c2C(=O)OC)CCC3)C(N)=C1C(N)=O (stereo unspecified)	25µM*	-6%	nt	24%	?	26
O=C(c1ccco1)N1CCN(CCCCOc2cccc3ccccc23)CC1	-6%	-15%	nt	13%	-10%	28
COc1ccc(-c2cc(C(=O)NCCc3ccc(OC)c(OC)c3)c3ccccc3n2)cc1	nt	nt	-12	nt	nt	nt
CN(C)c1ncc2ncc(=O)n(C3CC3)c2n1	-7%	nt	nt	2%	nt	nt
Cc1ccc(S(=O)(=O)CCCS(=O)(=O)c2ccc(C)cc2)cc1	?	-1%	-2	-8%[38.3 µM]	6%	57
Cc1nn(CC2CC2)c(=O)n1-c1ccc(Oc2ccccc2)cc1	6%	nt	nt	12%	nt	nt
O=C(NCCCN1CCOCC1)C1Cc2c(ccc3ccccc23)O1 (stereo unspecified)	4%	nt	nt	-1%	nt	nt
N#Cc1ccccc1OCCOCCNC1CCCC1	-10%	-1%	nt	7%	6%	?
Fc1ccccc1Nc1n[nH]c(=S)s1	7.1µM*	nt	nt	7%	nt	nt
c1ccc(-c2noc(CSc3nnnn3C3CCCCC3)n2)cc1	3.2µM*	0%	9	18%[38.3 µM]	-23%	-12
COc1cc(-n2c(=O)c3ccccc3n(CC(=O)c3ccc(Br)cc3)c2=O)cc(OC)c1OC	-2%	nt	nt	22µM*	nt	nt
O=C(NCCc1cn2ccsc2n1)c1cccs1	?	-4%	7	34%[38.3 µM]	25µM*	45
CC(C(=O)O)c1ccc(N2Cc3ccccc3C2=O)cc1 (stereo unspecified)	-5%	-5%	nt	-1%	-6%	-4
CN(C)c1ccc(CN(C(=O)COc2ccccc2)C2CCS(=O)(=O)C2)cc1 (stereo unspecified)	4µM*	-1%	0	33%[38.3 µM]	-22%	25
N=C1/C(=C\c2coc3ccc(O)cc3c2=O)C(=O)N=C2SC=CN12	16µM*	nt	nt	nt	nt	nt
CC(C)COC(=O)NCCOC(=O)Nc1cccc(Cl)c1	4%	2%	9	29%[38.3 µM]	-10%	?
CC(=O)O[C@H]1CC[C@@]2(C)C(=CC[C@@H]3[C@@H]4CC[C@H](c5cc(C(F)(F)F)n(C(C)=O)n5)[C@]4(C)CC[C@@H]32)C1	4%[13.5 µM]	5%[11.4 µM]	nt	20%	-5%	nt
Cc1ccc(N2C(=O)C3CC(c4ccccc4)=C4C5C=CC(C6C(=O)N(c7ccc(C)cc7)C(=O)C56)C4C3C2=O)cc1 (stereo unspecified)	1.1µM*	-2%	nt	3%	-7%	?
O=C1c2ccccc2S(=O)(=O)N1CC1CC(c2ccccc2Cl)=NO1 (stereo unspecified)	13µM*	-6%	nt	1%	14µM*	14
O=C(c1ccc(F)cc1)N1CCN(Cc2ccccc2Br)CC1	?	-4%	8[1.84 µM]	34%[38.3 µM]	-3%	-99*
CC(=O)c1ccc(OCCCC(=O)Nc2ccc(C)c(S(=O)(=O)N(C)C)c2)cc1	?	2%	nt	-1%	-8%	4
SMILES	ALDH1A1 block	ALOX12 inhib	IMPase cell inh	IMPase Li inh	HPGD block	PNC assembly inh
CC(CCc1ccco1)NC(=O)Cn1ncc2c1-c1ccccc1OC2 (stereo unspecified)	18µM*	-11%	3	23%[38.3 µM]	-17%	-11
CCOC(=O)C1(CCCc2ccccc2)CCN(C(=O)C(C)n2cncn2)CC1 (stereo unspecified)	7.1µM*	nt	nt	9%	nt	nt
COc1ccc(C(=O)N2CCC3(CC2)CCN(C(c2ccccc2)c2ccccc2)CC3)cc1	-4%	4%	nt	4%	-4%	nt
COc1ccc(S(=O)(=O)CCC(=O)Nc2cc(C)ccc2OC)cc1	25µM*	nt	nt	5%	nt	nt
Nc1cc(N)nc(SCc2cc(=O)oc3cc4c(cc23)CCC4)n1	?	-12%	8	19%[38.3 µM]	-20%	32
O=C(OCC(=O)N1CCc2ccccc2C1)c1ccc(N2CCOCC2)c([N+](=O)[O-])c1	20µM*	1%	-12	nt	nt	22
C/C(Cl)=C\CSc1nnc2n(N)c(=O)c3ccccc3n12	18µM*	4%	-3	13%[38.3 µM]	-18%	-16
COc1ccc(N=C2S/C(=C\c3cc(C)n(C)c3C)C(=O)N2C)cc1	?	-14%	5	7%[38.3 µM]	-6%	16
COc1ccc2[nH]cc(CCNc3ncnc4ccc(-c5ccccc5C#N)cc34)c2c1	3%	-5%	nt	16%	-23%	nt
COc1ccc(OC)c(NC(=O)Cn2cc(C(=O)c3cccs3)c3ccccc32)c1	nt	nt	2	nt	nt	nt
O=Nc1ccc(NO)cc1	10µM*	-6%	nt	32%	-25%	nt
COC(=O)c1sccc1NC(=O)C1CC=CCC1C(=O)O (stereo unspecified)	?	-9%	?	10µM*	-26%	?
CNc1nc(Sc2ccccc2)cc(C(F)(F)F)n1	35µM*	-4%	6	32%[38.3 µM]	35µM*	18
COc1ccccc1-c1nc2ccccc2nc1-c1ccccc1OC	?	4%	nt	7%	-8%	-12
COc1ccccc1N1CCN(C2CCN(S(=O)(=O)c3ccc(NC(C)=O)cc3)CC2)CC1	7%	nt	nt	13%	nt	nt
CCCn1c(C)nc2c(N3CCC(N4CCN(C)CC4)CC3)nc(C)nc21	5%	2%	nt	-1%	-3%	nt
Cc1noc(C)c1-c1ccc2ncnc(NCCN3CCOCC3)c2c1	16%	nt	nt	4%	nt	nt
Oc1c(N=NC(=S)Nc2ccccc2F)c2ccccc2n1Cc1ccc(F)cc1	16µM*	nt	nt	-4%	nt	nt
CC1CCN(C(=O)Cn2cc(C#N)c3ccccc32)CC1	?	0%	4	7%	2%	-6
CN(C)Cc1ccccc1-c1nc(NC2CCNCC2)c2ccccc2n1	-11%	nt	nt	10%	nt	nt
CCC1CCCCN1CC(=O)Nc1cc(C)nn1-c1nc(C)cc(C)n1 (stereo unspecified)	14µM*	4%	-3	-10%[38.3 µM]	-13%	?
C[N+](C)(C)C(C1=CCCC1=O)c1ccccc1 (stereo unspecified)	-15%[13.5 µM]	nt	nt	-8%	-1%	nt
